In the library only some 3.8% were active in any assay of this set; here they are far more common.
GDH-TPI counter-1 – GDH-TPI coupling enzyme inhibitors, primary screen, artefact control for M. tuberculosis FBA inhibitor project, biochemical, absorbance, full deck; GDH-TPI coupled enzyme counterscreen, NADH absorbance; inhibition, % at 4.8 µM; hit rate 1.2% among 360,000; in the data active = inhibition above about 30%;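 note: 0% = DMSO wells and 100% = wells lacking the enzyme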
Mtb hypoxia rep – PubChem AID 1159583; M. tuberculosis hypoxia-regulated fluorescent reporter, fluorescence; fluorescence inhibition, % (concentration not given with the values); hit rate 0.1% among 300,000; in the data active = fluorescence inhibition mostly above about 23%, no sharp cut-off; inactive = mostly below about 17%
PrPC TRFRET – inhibitors of human cell surface prion protein PrPC, primary screen, cell-based, TR-FRET; TR-FRET read-out; inhibition, % at 13.8 µM; hit rate 0.43% among 370,000; in the data active = inhibition above about 24%; note: 0% = median of the test wells and 100% = reference compound wells
Y pestis TopoI – Yersinia pestis topoisomerase I inhibitors, primary screen, biochemical, cleavage product accumulation, plate reader, single point; activity, % at 10 µM; DNA topoisomerase I (Yersinia pestis CO92); hit rate 0.064% among 360,000; Y. pestis Topo-I cleavage product accumulation; in the data active = activity above about 50%, passing the limit was not always enough
Mtb FBA inh – Mtb FBA enzyme inhibitors, primary screen, biochemical, fluorescence, strain H37Rv; purified M. tuberculosis FBA, fluorescence read-out; inhibition, % at 1 µM; hit rate 2.3% among 360,000; AID 588726, 2011;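 note: 0% = vehicle and 100% = reference inhibitor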
Target sequence (P9WQA3 whole entry, looked up): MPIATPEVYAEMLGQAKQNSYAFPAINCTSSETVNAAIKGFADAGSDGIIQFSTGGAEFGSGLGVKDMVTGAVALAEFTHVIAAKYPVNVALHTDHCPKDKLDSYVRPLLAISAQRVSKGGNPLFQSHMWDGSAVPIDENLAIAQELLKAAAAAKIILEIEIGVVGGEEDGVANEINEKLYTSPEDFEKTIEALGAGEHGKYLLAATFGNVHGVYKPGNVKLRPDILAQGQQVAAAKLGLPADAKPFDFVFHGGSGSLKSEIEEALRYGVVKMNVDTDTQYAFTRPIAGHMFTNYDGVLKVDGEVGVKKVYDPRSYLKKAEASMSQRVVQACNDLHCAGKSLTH
PrP UTR inh – inhibition of PrP 5' UTR reporter expression; cell-based PrP 5' UTR mRNA reporter, plate reader; inhibition, % (no concentration beside the values); hit rate 0.35% among 340,000; in the data active = inhibition above about 52%; note: 0 = median of the neutral control wells
Mtb FBA confirm – M. tuberculosis aldolase blockers, biochemical, fluorescence, strain H37Rv, confirmation. shares compounds with Mtb FBA inh. purified M. tuberculosis FBA, fluorescence read-out. inhibition, % at 1 µM. hit rate 78% among 5,600. AID 651616, 2012;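 note: 0% = vehicle wells and 100% = reference inhibitor wells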
GDH-TPI counter-2 – GDH-TPI coupling enzyme inhibitors, artefact control for M. tuberculosis FBA inhibitor project, biochemical, fluorescence, high throughput. shares compounds with Mtb FBA inh. GDH-TPI coupled enzyme counterscreen. inhibition, % at 1 µM. hit rate 81% among 5,600; in the data active = inhibition above about 10%
* hit, by the source's call; / = no result shown; + = active, no number. Cut-off read from the data, not from the text of the source, unless noted: active = inhibition above about 27%; inactive = the rest.

SMILES	GDH-TPI counter-1	Mtb hypoxia rep	PrPC TRFRET	Y pestis TopoI	Mtb FBA inh	PrP UTR inh	Mtb FBA confirm	GDH-TPI counter-2
CCC(=O)c1cc2c(C)cc(=O)oc2c(C)c1O	7	6	-1	-15	3	-9	/	/
CCOc1ccc(S(=O)(=O)Nc2ccccc2C(=O)NCC2CCCO2)cc1 (stereo unspecified)	-2	8	-6	5	31*	-18	148*	108*
CC(C)(Cc1ccc(O)cc1)NC(=O)CC(=O)NN=Cc1ccc(Cl)cc1	/	1	/	/	/	/	/	/
CNc1cncc(-c2ccccc2NC(C)=O)n1	12	/	-10	-4	19	/	/	/
O=C(COc1ccc2c(c1)oc(=O)c1ccccc12)NCCCN1CCOCC1	5	-6	-3	-5	98*	-5	93*	78*
Cc1cc(OC(C)C(=O)N2CCN(c3ccccc3)CC2)c2c(C)c(C)c(=O)oc2c1 (stereo unspecified)	4	3	4	6	8	-4	/	/
CCOc1ccc2[nH]c3c(NCCCOC)ncnc3c2c1	1	-5	-5	-6	110*	-9	+	+
O=C(Nc1ccccc1)c1cccc(=O)o1	33*	-10	-6	1	52*	-12	197*	174*
Cc1nc2c3cnn(-c4ccc(C)c(C)c4)c3ncn2n1	7	3	-8	1	38*	-113	119*	96*
O=C(O)c1ccc(NN=Cc2c(F)cccc2Cl)cc1	/	4	/	/	/	/	/	/
O=C(CCCc1ccccc1)NC1CC1	12	11	8	3	6	-19	/	/
CCN1C(=O)C2C(c3ccc(C)cc3)N3C(=O)N(c4ccccc4)C(=O)[C@@]3(C)C2C1=O (stereo partly specified)	/	1	/	/	/	/	/	/
O=C(NC(=S)Nc1ccc(CN2CCOCC2)cc1)c1ccc([N+](=O)[O-])cc1	2	-6	-26	-5	33*	-9	5	-4
COC(=O)c1ccc(/C=N/Nc2nc(-c3ccccc3)cs2)cc1	26	/	7	-3	0	-22	/	/
C#CCNC(=O)C1=CC(c2ccc(C#C)cc2)C(CCCO)C(OCC)O1 (stereo unspecified)	/	11	/	/	/	/	/	/
COc1ccc2oc(C(=O)OCC(=O)N3CC(C)CC(C)C3)c(C)c2c1 (stereo unspecified)	9	4	-3	27	31*	-29	57*	51*
Cc1cc(=O)oc2cc(NC(=O)COc3cccc(C(F)(F)F)c3)ccc12	16	7	3	-2	41*	-13	71*	50*
COC1=CC(=O)c2nc(Cl)ccc2C1=O	/	/	-10	/	0	/	/	/
Cc1ccccc1N(CC(=O)N1CCN(Cc2ccccc2)CC1)S(C)(=O)=O	2	/	-3	7	-4	/	/	/
C=CCSC1=NC(=Cc2ccsc2)C(=O)S1	/	14	/	/	/	/	/	/
COCCn1c(=NC(=O)c2cc(Cl)sc2Cl)sc2cc(S(N)(=O)=O)ccc21	25	5	1	3	5	-8	/	/
O=C(Nc1cccc2ccccc12)N1CC=CCC1	-6	/	1	-3	40*	-5	5	3
O=C(Nc1nccs1)c1cc2c(s1)-c1ccccc1OC2	27	-6	1	0	28*	-114	142*	116*
COC(=O)c1ccc(C(=O)OC)c(NC(=S)N2CCN(C(=O)C3CCCO3)CC2)c1 (stereo unspecified)	-4	4	3	-1	28*	4	113*	89*
O=C(Nc1ccc(-c2nc3ncccc3o2)cc1)c1ccco1	45*	1	-1	-3	27*	-65	58*	50*
COCCn1c(=NC(=O)c2ccc3c(c2)OCCO3)sc2cc(S(N)(=O)=O)ccc21	45*	1	-2	4	109*	2	76*	50*
COC(=O)CC1c2ccccc2S(=O)(=O)N1Cc1ccc(OC)cc1 (stereo unspecified)	/	14	/	/	/	/	/	/
CCOC(=O)N1CCN(C(=O)Nc2ccc3nc(C)c(C)nc3c2)CC1	14	8	-3	-2	43*	-6	+	+

Screens (PubChem BioAssay)
